This is an account of results in PubChem BioAssay (NCI).

The structures appear in SMILES notation. About 79,000 compounds went through this panel and 15% of them were active in at least one assay; those are over-represented in the sample as a whole. Unmarked numbers belong to inactive results. Active and inactive are the calls of the source. Cut-off read from the data, not from the text of the source: active = growth inhibition above about 70%; inactive = the rest.

The nature of test [1]: NCI Yeast Anticancer Drug Screen. Data for the rad50 strain (AID 155).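 Note: 0% = growth of vehicle-only cultures of the same strain.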 The following applies: S. cerevisiae rad50 strain growth inhibition; at 50.0 µM; active compounds read high. An outline of the steps:
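Inhibition values express reduced yeast growth in compound-treated cultures relative to vehicle-treated controls.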

Test [2] in a line: NCI Yeast Anticancer Drug Screen. Data for the mec2-1 strain (AID 157). The conditions noted are these: S. cerevisiae mec2-1 strain, at 50.0 µM, active compounds read high. The method in brief:
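Vehicle-treated cultures served as reference for growth inhibition of compound-exposed mec2-1 yeast.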

A short description of test [3]: NCI Yeast Anticancer Drug Screen. Data for the sgs1 mgt1 strain (AID 161).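 Note: 0% = growth of cultures given vehicle only.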 The conditions noted are these: S. cerevisiae sgs1 mgt1 strain, at 50.0 µM, active compounds read high. An outline of the steps: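 Mutant yeast exposed to compound; growth scored against vehicle-only wells.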
Test [4] can be described thus: NCI Yeast Anticancer Drug Screen. Data for the cln2 rad14 strain (AID 165).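 Note: 0% = growth equal to vehicle treated cultures.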 The conditions noted are these: S. cerevisiae cln2 rad14 strain, at 50.0 µM, active compounds read high. The method in brief: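 Each compound was tested on cln2 rad14 yeast. Inhibition of growth was calculated against vehicle-exposed controls.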
The nature of test [5]: NCI Yeast Anticancer Drug Screen. Data for the bub3 strain (AID 167). The conditions noted are these: S. cerevisiae bub3 mutant strain, at 50.0 µM, active compounds read high. The method in brief: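 Steps: expose the mutant yeast strain to compound; grow alongside vehicle-treated cultures; measure growth; express inhibition against the vehicle cultures.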
Test [6] in a line: NCI Yeast Anticancer Drug Screen. Data for the mlh1 rad18 strain (AID 175). The following applies: S. cerevisiae mlh1 rad18 strain growth inhibition; at 50.0 µM; active compounds read high. An outline of the steps:
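Vehicle-treated cultures served as the reference for growth inhibition in a yeast strain carrying DNA damage repair alterations exposed to each compound.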

In the case of `O=C(O)/C=C\C(=O)Nc1ccccc1`, the growth inhibition was 10.2% in test [1]; 15.8% in test [2]; -16.1% in test [3]; -53.5% in test [4]; -3.25% in test [5]; 11.5% in test [6].
As to `COc1nc2n[nH]nc2c(=O)n1C`, the growth inhibition in test [1] was -5.75%; in test [2] it was -10.8%; in test [3], -13.1%; in test [4], 13.7%; in test [5], -5.1%; in test [6] it was -21.6%.
With `C=CCOC(=O)C(CC=C)C(C)=O` (stereo unspecified), the growth inhibition in test [1] was 3.3%; in test [2], -21.9%; in test [3] it was -17.1%; in test [4], -5.05%; in test [5], -19.8%; in test [6], -11.4%.
For `O=C(OC1CC2CCC1C2)c1cc([N+](=O)[O-])cc([N+](=O)[O-])c1` (stereo unspecified), the growth inhibition was 8.55% in test [1]; -1.4% in test [2]; -9% in test [3]; -20.4% in test [4]; -3.7% in test [5]; -3% in test [6].
Regarding `Cc1ccc(N=Nc2ccc(C)cc2NC(=O)c2ccc(Cl)cc2)cc1`, the growth inhibition in test [1] was -3.15%; in test [2], 10.2%; in test [3], 17.1%; in test [4], -7.8%; in test [5] it was 32.3%; in test [6], 8.85%.
As to `CC(C)(C)CC(C)(C)[N+](=O)[O-]`, the growth inhibition in test [1] is -1.15%; in test [2] it was -14.6%; in test [3] it was 2.75%; in test [4] it was 6.85%; in test [5] it was -3.25%; in test [6], 18.4%.
With `COc1ccc(/C(Cl)=C(\C=O)c2cc(OC)c(OC)c(OC)c2)cc1OC`, the growth inhibition is -0.9% in test [1]; 23.1% in test [2]; -5% in test [3]; 13.8% in test [4]; -3.45% in test [5]; 13.9% in test [6].
As to `Cc1cc2c(C)n(Cc3ccc(Cl)cc3Cl)nc2c(C#N)c1C`, the growth inhibition is -11.2% in test [1]; -7.05% in test [2]; -9.6% in test [3]; 20.2% in test [4]; -2.45% in test [5]; -3.9% in test [6].
For `O=S(=O)(Nc1ccn(-c2ccccc2)n1)c1ccc(NCc2c3ccccc3nc3cc(Cl)ccc23)cc1`, the growth inhibition was 17.1% in test [1]; 21.2% in test [2]; 15.8% in test [3]; -24.2% in test [4]; -13.6% in test [5]; 23.6% in test [6].
Regarding `CC1(C)C(c2ccccc2)=NN(O)c2ccccc21`, the growth inhibition in test [1] was -22.3%; in test [2], -15.8%; in test [3], 0.25%; in test [4], 15.4%; in test [5], -4.5%; in test [6], -9.4%.
For the molecule `CC1CCc2[nH]nc(CC3CC(=O)NC(=O)C3)c2C1` (stereo unspecified), the growth inhibition in test [1] was 15.9%; in test [2], -2.2%; in test [3], 10.8%; in test [4], 27.2%; in test [5] it was -7.35%; in test [6], 3.7%.
On to `Nc1nnc2nc(CC(=O)c3cccc([N+](=O)[O-])c3)c(CC(=O)c3cccc([N+](=O)[O-])c3)nn12`, for which the growth inhibition was 4.5% in test [1]; 4.2% in test [2]; 9.35% in test [3]; 18.2% in test [4]; 18.6% in test [5]; 14.8% in test [6].
Regarding `CC(=O)C(=Cc1ccc(Cl)c(Cl)c1)C(C)=O`, the growth inhibition was 99.5% (active) in test [1]; 99.7% (active) in test [2]; 99.7% (active) in test [3]; 99.6% (active) in test [4]; 99.5% (active) in test [5]; 99.5% (active) in test [6].
With `O=C(O)c1ccc(C(=O)Nc2cccc3ccccc23)c(C(=O)O)c1`, the growth inhibition is -6.9% in test [1]; 8.4% in test [2]; -11.9% in test [3]; 6.35% in test [4]; 3.55% in test [5]; -10.2% in test [6].
As for `CC(C)=C1C(=O)N(C)C(=O)C1C(N)=O` (stereo unspecified), the growth inhibition was 0.1% in test [1]; 1.85% in test [2]; -15.9% in test [3]; -6.05% in test [4]; 2.85% in test [5]; 11.4% in test [6].
With `C(=C\CSc1ccccn1)/CSc1ccccn1`, the growth inhibition is 50% in test [1]; 6.4% in test [2]; 56.6% in test [3]; 18.6% in test [4]; 49.4% in test [5]; 25% in test [6].
Turning to `CCCCOC(=O)NC(=O)c1cc2cc(Br)cc(Br)c2oc1=O`, the growth inhibition was -2% in test [1]; 25.8% in test [2]; 0.3% in test [3]; -7.05% in test [4]; -1.2% in test [5]; -17.2% in test [6].
Turning to `CCCc1c(-c2ccccc2)nc(N)nc1-c1nc(N)nc(-c2ccccc2)c1CCC`, the growth inhibition in test [1] was -1.75%; in test [2], -10.7%; in test [3], -12.4%; in test [4], 9.4%; in test [5], -2.25%; in test [6], -1.4%.
With `Cc1ccccc1N=Cc1ccc(N(CCC#N)S(=O)(=O)c2ccccc2)cc1`, the growth inhibition is 11.7% in test [1]; -8.3% in test [2]; 19.9% in test [3]; 18.7% in test [4]; 0.95% in test [5]; 15% in test [6].
`Cn1cc(S(=O)(=O)NC(=O)Nc2ccc(Cl)cc2)c(=O)c2ccc(Cl)cc21`: the growth inhibition in test [1] is 21.6%; in test [2], 20.8%; in test [3] it was 23.1%; in test [4] it was -17.5%; in test [5] it was 33.2%; in test [6], 8.75%.
On to `Cc1cccc(CNc2ncnc3[nH]ncc23)c1`, for which the growth inhibition was -15% in test [1]; -30.8% in test [2]; -24.8% in test [3]; -12.6% in test [4]; -36.1% in test [5]; 3.15% in test [6].
